# Source: PubChem BioAssay AID2284156 (EPA ToxCast)
# Activity calls are given as the source filed them. The calls were made as follows: active = hit-call score of the fitted dose curve at least 0.9, where 1 is the maximum; inactive = score below 0.9.
# Biological target: Muscarinic acetylcholine receptor M5 (Homo sapiens) (UniProt P08912)
# Test: ERF_FR_GPCR_hCHRM5: Eurofins (ERF) G Protein-Coupled Receptor (GPCR) Radioligand Binding LeadHunter Assay for human Muscarinic Acetylcholine Receptor M5 Antagonism, conducted at France lab site
# Experimental: ERF_FR_GPCR_hCHRM5 is a biochemical, single-readout assay that uses extracted gene-proteins in a cell-free assay. Measurements were taken 1 hour after chemical dosing in a 96-well plate. See M5 Human Acetylcholine (Muscarinic) GPCR Binding (Antagonist Radioligand) Assay, Cerep.ERF_FR_GPCR_hCHRM5 is an assay component calculated from the ERF_FR_GPCR_hCHRM5 assay. It is designed to measure radioligand binding using a type of binding reporter as detected by scintillation counting with radiometry technology.Data from the assay component ERF_FR_GPCR_hCHRM5 was analyzed at the assay endpoint, ERF_FR_GPCR_hCHRM5, in the positive analysis fitting direction relative to DMSO as the negative control and baseline of activity. Using a type of binding reporter, loss-of-signal activity can be used to understand changes in binding as they relate to gene CHRM5. To generalize the intended target to other relatable targets, this assay endpoint is annotated to the gpcr intended target family, where the subfamily is acetylcholine (Muscarinic).
# Human cells are incubated for 60 minutes at room temprature with [3H]4-DAMP ligand (0.3 nM) and 4-Damp methiodide as control inhibitor.Test Sample Requirements: Minimum for 1) Screen: 60 ul of 10 mM stock -OR- 1 mg (pre-weighed) for 10 uM final testing. 2) Dose Response: 90 ul of 10 mM stock -OR- 1 mg (pre-weighed) for a top concentration at 10 uM.
# Sequence of Muscarinic acetylcholine receptor M5 (Homo sapiens) (P08912 whole entry, looked up): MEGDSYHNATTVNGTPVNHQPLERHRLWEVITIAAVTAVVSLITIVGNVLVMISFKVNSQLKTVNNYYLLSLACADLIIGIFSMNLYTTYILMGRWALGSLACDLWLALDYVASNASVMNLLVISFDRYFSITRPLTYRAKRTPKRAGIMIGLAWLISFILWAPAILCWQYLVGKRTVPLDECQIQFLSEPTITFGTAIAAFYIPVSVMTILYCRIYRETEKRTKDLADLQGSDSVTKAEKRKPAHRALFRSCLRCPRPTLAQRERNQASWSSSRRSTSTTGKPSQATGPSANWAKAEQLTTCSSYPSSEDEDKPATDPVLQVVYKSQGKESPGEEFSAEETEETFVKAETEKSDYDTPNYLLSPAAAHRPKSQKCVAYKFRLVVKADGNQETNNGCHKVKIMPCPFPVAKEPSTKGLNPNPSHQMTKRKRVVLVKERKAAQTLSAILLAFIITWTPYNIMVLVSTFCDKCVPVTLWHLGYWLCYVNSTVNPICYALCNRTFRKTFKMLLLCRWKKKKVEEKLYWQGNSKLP
row,Structure (SMILES),outcome
1,O=C(/C=C/c1ccc(O)cc1)CC(=O)/C=C/c1ccc(O)cc1,inactive
